# Hits are enriched below; roughly 0.58% of the tested compounds scored in any of these assays.
# Epigenetic reg: Quantitative High-Throughput Screen for Regulators of Epigenetic Control. murine LDR cells, GFP reporter derepression, 30 h. Potency, µM (top dose mostly 53.9 µM), for inactives: at the highest dose GFP activation, actives largely listed as activators. hit rate 0.2% among 280,000; further: potency means the concentration at half of the fitted maximal effect; % of control where 0% means no effect; nearly all actives have a fitted effect of over 60% in size
#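 In this reporter-derepression format, murine cells bearing a silenced integrated CMV-GFP locus incubate with test compound (30 h, 37 C), then are washed and imaged; fluorescent objects of 20–120 um count as induced cells.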
# IL2 activator: qHTS of IL-2 Activators; IL-2 activation reporter assay, cell-based qHTS; stimulated with anti-CD3/CD4/CD28 beads; in transgenic mouse T cells; activation, % (series mostly up to about 46 µM); hit rate 0.065% among 360,000; AID 652025, 2013; in the data active means activation above about 50%; inconclusive means mostly about 30% to 49%; further: 0% is about no effect
#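 Using fluorescent plate cytometry, EGFP and DsRed are detected in transgenic mouse T cells stimulated 18 h at 37 degrees C with antibody-coated beads after 60 min compound pretreatment.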
# PKM2 activator: qHTS Assay for Activators of Human Muscle isoform 2 Pyruvate Kinase; purified PKM2, Kinase-Glo ATP luminescence, activation; response scale: 0% is enzyme alone, no compound; Potency, µM (doses to about 57.5 µM), inactives show at the highest dose activation, most hits filed as activators; hit rate 0.34% among 260,000; further: potency means the concentration at half of the fitted maximal effect; on the % scale 0 is the no-effect control and ±100 the full control effect; nearly all actives have a fitted effect of over 55% in size
# Target sequence (P14618 whole entry, looked up, canonical isoform): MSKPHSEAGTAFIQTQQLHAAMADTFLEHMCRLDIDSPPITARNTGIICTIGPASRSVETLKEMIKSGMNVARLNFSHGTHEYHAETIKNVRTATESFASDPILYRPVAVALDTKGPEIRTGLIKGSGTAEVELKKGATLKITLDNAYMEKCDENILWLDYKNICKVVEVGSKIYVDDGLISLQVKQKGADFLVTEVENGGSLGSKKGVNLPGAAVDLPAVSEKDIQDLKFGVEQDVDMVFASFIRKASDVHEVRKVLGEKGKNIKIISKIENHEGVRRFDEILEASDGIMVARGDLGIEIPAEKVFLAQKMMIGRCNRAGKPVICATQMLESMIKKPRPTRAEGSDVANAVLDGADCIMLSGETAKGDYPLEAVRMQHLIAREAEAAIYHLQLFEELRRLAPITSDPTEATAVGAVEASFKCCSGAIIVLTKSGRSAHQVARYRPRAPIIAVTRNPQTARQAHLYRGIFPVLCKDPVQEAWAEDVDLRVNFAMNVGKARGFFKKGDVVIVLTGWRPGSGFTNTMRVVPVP
#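 ATP formation by purified human PK-M2, quantified via coupled luciferase luminescence after 1 h at room temperature with 0.1 mM ADP and 0.5 mM PEP final.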
# PINK1 expr mod: A Quantitative High throughput Screen to Identify Chemical Modulators of PINK1 Expression | PINK1 immunofluorescence, high-content cytometry, 24 h | Potency, µM (top dose mostly 76.6 µM), for the others: top-dose activation (PINK1 increase), most hits filed as activators | hit rate 0.2% among 410,000 | AID 624263, 2012; active means well fitted activation curve with a large enough effect; inconclusive means small, poorly fitted or top-dose-only effect; cell line not stated here; further: potency means the concentration at half of the fitted maximal effect; % of control where 0% means no effect; nearly all actives have a fitted effect of over 65% in size
#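 PINK1 protein level read as immunofluorescence by microplate cytometer in a fixed, stained stable cell line after 24 h exposure to five compound concentrations, with CCCP as control.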
# B2AR arrestin: qHTS assay of beta-arrestin-biased ligands of beta2-adrenergic receptor | hit rate 0.02% among 330,000 | Beta-2 adrenergic receptor (Homo sapiens), P07550 | beta-arrestin recruitment to beta2AR, cell-based reporter | Potency, µM (titrated, usually from 46.1 µM), inactives show at the top dose activation, most hits filed as activators;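 further: potency means the concentration at half of the fitted maximal effect; 0% = DMSO controls and full agonism = EC100 isoproterenol or metaproterenol; nearly all actives have a fitted effect of over 65% in size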
# * hit, by the source's call; ? = inconclusive; nt = not tested or not shown; [ ] = dose if it differs, or a comment. Unless noted, the call rests on the fitted dose curve; in most records, active means well fitted curve in the direction sought with a large enough effect; inconclusive means small, poorly fitted or top-dose-only effect, or another doubt; inactive means no such curve, though single readings can be large; an effect the other way counts as inactive or inconclusive.
SMILES,Epigenetic reg,IL2 activator,PKM2 activator,PINK1 expr mod,B2AR arrestin
C(=N\NC1=Nc2cccc3cccc1c23)/c1ccccc1,6%,268*,-5%,5%,3%
O=C(CCCc1c[nH]c2ccccc12)N1CCN(S(=O)(=O)c2cccs2)CC1,5%,-1,1.6µM*,-3%,0%
CCC[N+](C)(C)c1ccc(/C=C/c2ccnc3ccccc23)cc1,nt,nt,nt,3.2µM*,nt
Cc1csc2ncnc(NNC(=O)c3ccc(Cl)cc3)c12,35µM*,-4,?,2%,-1%
COc1ccc(OC)c(CN2CCCC(c3nc(-c4ccncc4)ncc3-c3ccccc3C)C2)c1 (centres undefined),nt,nt,nt,1%,nt
COc1cc(=O)n2c(c1C(=O)N1CCc3ccccc3C1)CCN(Cc1ccc(CO)o1)CC2,nt,nt,nt,0%,nt
Nc1ccc2nc(CCCCCCc3nc4ccc(N)cc4[nH]3)[nH]c2c1,-4%,5,13µM*,0%,-1%
Cn1c2cc(Br)sc2c2cnn(Cc3ccc(F)cc3F)c(=O)c21,nt,-1,nt,-1%,0%
Cc1cnc(-n2ncc(C(=O)N(C)Cc3cccc4ncccc34)c2C(C)C)nc1-c1ccc(F)cc1,nt,nt,nt,1%,nt
CCCSc1nnc(NC(=O)CCc2ccccc2)s1,nt,0,0%,1%,-1%
COc1ccc(N=C2S/C(=C\c3ccc(N4CCOCC4)o3)C(=O)N2CCc2c[nH]c3ccccc23)cc1,?,nt,3.2µM*,nt,-1%
CC(O)(COc1ccccc1)c1ccc2c(c1)CN(C/C=C/c1ccco1)CCO2 (centres undefined),nt,nt,nt,0%,nt
Cc1ccc2c(C)nc(Nc3nc(CSc4nc5ccccc5[nH]4)cc(=O)[nH]3)nc2c1,35µM*,-2,-3%,0%[38.3 µM],0%
Cc1cnc(C)c(-c2ccc3c(c2)CC(CNC(=O)Cc2c(C)[nH]c4ccccc24)O3)n1 (centres undefined),nt,nt,nt,-1%,nt
Cc1ccc(CN2CCOc3ccc(CN4CCC(O)(c5cccnc5)CC4)cc3C2)cc1,nt,nt,nt,1%,nt
CS(=O)(=O)N1CCN(Cc2cc3nc(-c4cccc5[nH]ncc45)nc(N4CCOCC4)c3s2)CC1,nt,nt,nt,1%[153 µM],nt
CN(CCO)C(=O)c1cn(C2CCCN(Cc3cccc4ccccc34)C2)nn1 (centres undefined),nt,nt,nt,1%,nt
COc1cc(C(=O)NCC(=O)NCCN2C(=O)S/C(=C\c3ccccc3Cl)C2=O)cc(OC)c1OC,nt,-3,nt,-2%,0%
O=c1[nH][nH]c(=O)c2c(NS(=O)(=O)c3ccccc3)cccc12,-1%[10.1 µM],-1,11µM*,0%,0%
Cc1cccc(C)c1NC(=S)NCCc1ccc(O)c(O)c1,-1%,-1,28µM*,2%,1%
CC(=O)N(c1cccc(C)c1)C1SC(=O)N(c2ccccc2)C1=O (centres undefined),-5%,1,0.4µM*,2%,0%
COc1cc(C(=O)Nc2ccc(S(=O)(=O)N(C)c3ccccc3)cc2)cc(OC)c1OC,0%,-6,0%,2%,0%
Cc1cccc2nc(CSc3nnnn3-c3ccccc3)cn12,1%,3,20%,-2%,0%
Cc1cc(C)c(C#N)c(SCCS(=O)(=O)c2ccc(Cl)cc2)n1,0%,-3,20µM*,-1%,0%
N#C/C(=C/c1ccc(N2CCCCCC2)o1)c1ccc(Cl)cc1,7.1µM*,0,?,7.9µM*,-1%
SMILES,Epigenetic reg,IL2 activator,PKM2 activator,PINK1 expr mod,B2AR arrestin
Cc1ccc(/C=C2/NC(=O)N(Cc3ccccc3)C2=O)s1,25µM*,159*,20%,14µM*,0%
CCN1/C(=C2\SC(=S)N(Cc3ccccc3)C2=O)Sc2ccccc21,13µM*,0,-2%,?,-1%
Nc1ccc(N(CCO)CCO)cc1,-5%,1,4%,3%,0%
COc1ccc(NC(=O)c2cccc(S(=O)(=O)Nc3ccc(Br)cc3)c2)cn1,0%,-5,-1%,14µM*,-1%
Oc1[nH]c2ccc(Br)cc2c1N=NC(=S)N1CCOCC1,-1%,-4,-11%,0%,1%
O=c1ccsn1Cc1ccccc1,0%,-4,5µM*,0%,0%
O=S(=O)(c1ccc2c(c1)OCCO2)N1CCN(c2nc(-c3ccccc3)nc3ccccc23)CC1,nt,nt,nt,1%,nt
N#Cc1c(-c2cccs2)nc(SCc2ccc(Cl)cc2)[nH]c1=O,0%,1,32µM*,2%,6%
CCCSc1nnc(NC(=O)Nc2ccc(C)cc2)s1,-1%,1,-6%,3%,0%
CC(C)(O)C#Cc1ccc(CN2CCc3nnc(CNC(=O)c4cccc(F)c4)n3CC2)cc1,nt,nt,nt,0%,nt
Cc1ccc(-c2nc3cnccn3c2Nc2ccc3c(c2)OCO3)o1,0%,1,10µM*,0%,-1%
Cc1cc(C)c2c(n1)sc1c(O)cc(=O)[nH]c12,1%,-3,-6%,6%,0%
Cn1c(=O)oc2cc(S(=O)(=O)Nc3ccc(Cl)cc3)ccc21,nt,2,?,2%,0%
COc1ccc(C(C(=O)NC2CCCC2)N(C(=O)c2snc(-c3ccc(F)cc3)c2N)c2ccc(F)cc2)cc1 (centres undefined),0%,-4,1%,16µM*,0%
COc1ccc(S(=O)(=O)N2CCC(n3cnc4ccccc43)CC2)cc1,nt,-1,16µM*,-2%,0%
CCN(CC)c1ccc2cc(-c3nnc(Nc4ccc(C)cc4)s3)c(=O)oc2c1,0.1µM*,nt,nt,6%,nt
Cc1c(N=Nc2c(-c3ccc([N+](=O)[O-])cc3)[nH]n(C(N)=S)c2=O)cccc1[N+](=O)[O-],-2%,0,3%,3.2µM*,1%
O=C(Nc1ccc(OCC(F)(F)C(F)F)c(C(F)(F)F)c1)c1ccccc1,nt,0,nt,2%,nt
CCn1c(-c2ccccc2F)nc2cc(NC(C)=O)cc(C(=O)NCc3ncc(C)[nH]3)c21,nt,nt,nt,-1%,nt
Cc1ccc(-c2ccc(/C=C3\C(=O)ON=C3c3ccccc3)o2)c([N+](=O)[O-])c1,1%,-2,28µM*,-2%[38.3 µM],0%
O=C(Cc1c(F)cccc1Cl)Nc1ccon1,-1%,-1,3%,7.9µM*,0%
COC(=O)[C@@H]1CCCN1C(=O)c1cnn(-c2nccc(-c3cc(C)sc3C)n2)c1C1CC1,nt,nt,nt,-1%,nt
COC(=O)c1ccccc1-c1cc(C)cc2c1OC(CNC(=O)c1ccn(C)n1)C2 (centres undefined),nt,nt,nt,1%,nt
Cc1nn(C)cc1/C=N/NC(=S)Nc1ccccc1,4µM*,-3,-7%,0%[38.3 µM],?
CCOC(=O)CSc1nnc(-c2ccoc2C)n1-c1ccc(C)cc1,-1%,1,1%,0%,0%
COc1ccc(C(=O)CC(=O)c2ccccc2)cc1,nt,-2,nt,1%,nt

# Screening data (PubChem)
